mHTT CaM bind: mHTT-calmodulin interaction abrogation; P42858; AlphaScreen His-mHTT/GST-CaM binding, luminescence; inhibition, % at 15 µM; AID 1671202; hit rate 3.6% among 190,000
Target sequence (P42858 whole entry, looked up, change not shown): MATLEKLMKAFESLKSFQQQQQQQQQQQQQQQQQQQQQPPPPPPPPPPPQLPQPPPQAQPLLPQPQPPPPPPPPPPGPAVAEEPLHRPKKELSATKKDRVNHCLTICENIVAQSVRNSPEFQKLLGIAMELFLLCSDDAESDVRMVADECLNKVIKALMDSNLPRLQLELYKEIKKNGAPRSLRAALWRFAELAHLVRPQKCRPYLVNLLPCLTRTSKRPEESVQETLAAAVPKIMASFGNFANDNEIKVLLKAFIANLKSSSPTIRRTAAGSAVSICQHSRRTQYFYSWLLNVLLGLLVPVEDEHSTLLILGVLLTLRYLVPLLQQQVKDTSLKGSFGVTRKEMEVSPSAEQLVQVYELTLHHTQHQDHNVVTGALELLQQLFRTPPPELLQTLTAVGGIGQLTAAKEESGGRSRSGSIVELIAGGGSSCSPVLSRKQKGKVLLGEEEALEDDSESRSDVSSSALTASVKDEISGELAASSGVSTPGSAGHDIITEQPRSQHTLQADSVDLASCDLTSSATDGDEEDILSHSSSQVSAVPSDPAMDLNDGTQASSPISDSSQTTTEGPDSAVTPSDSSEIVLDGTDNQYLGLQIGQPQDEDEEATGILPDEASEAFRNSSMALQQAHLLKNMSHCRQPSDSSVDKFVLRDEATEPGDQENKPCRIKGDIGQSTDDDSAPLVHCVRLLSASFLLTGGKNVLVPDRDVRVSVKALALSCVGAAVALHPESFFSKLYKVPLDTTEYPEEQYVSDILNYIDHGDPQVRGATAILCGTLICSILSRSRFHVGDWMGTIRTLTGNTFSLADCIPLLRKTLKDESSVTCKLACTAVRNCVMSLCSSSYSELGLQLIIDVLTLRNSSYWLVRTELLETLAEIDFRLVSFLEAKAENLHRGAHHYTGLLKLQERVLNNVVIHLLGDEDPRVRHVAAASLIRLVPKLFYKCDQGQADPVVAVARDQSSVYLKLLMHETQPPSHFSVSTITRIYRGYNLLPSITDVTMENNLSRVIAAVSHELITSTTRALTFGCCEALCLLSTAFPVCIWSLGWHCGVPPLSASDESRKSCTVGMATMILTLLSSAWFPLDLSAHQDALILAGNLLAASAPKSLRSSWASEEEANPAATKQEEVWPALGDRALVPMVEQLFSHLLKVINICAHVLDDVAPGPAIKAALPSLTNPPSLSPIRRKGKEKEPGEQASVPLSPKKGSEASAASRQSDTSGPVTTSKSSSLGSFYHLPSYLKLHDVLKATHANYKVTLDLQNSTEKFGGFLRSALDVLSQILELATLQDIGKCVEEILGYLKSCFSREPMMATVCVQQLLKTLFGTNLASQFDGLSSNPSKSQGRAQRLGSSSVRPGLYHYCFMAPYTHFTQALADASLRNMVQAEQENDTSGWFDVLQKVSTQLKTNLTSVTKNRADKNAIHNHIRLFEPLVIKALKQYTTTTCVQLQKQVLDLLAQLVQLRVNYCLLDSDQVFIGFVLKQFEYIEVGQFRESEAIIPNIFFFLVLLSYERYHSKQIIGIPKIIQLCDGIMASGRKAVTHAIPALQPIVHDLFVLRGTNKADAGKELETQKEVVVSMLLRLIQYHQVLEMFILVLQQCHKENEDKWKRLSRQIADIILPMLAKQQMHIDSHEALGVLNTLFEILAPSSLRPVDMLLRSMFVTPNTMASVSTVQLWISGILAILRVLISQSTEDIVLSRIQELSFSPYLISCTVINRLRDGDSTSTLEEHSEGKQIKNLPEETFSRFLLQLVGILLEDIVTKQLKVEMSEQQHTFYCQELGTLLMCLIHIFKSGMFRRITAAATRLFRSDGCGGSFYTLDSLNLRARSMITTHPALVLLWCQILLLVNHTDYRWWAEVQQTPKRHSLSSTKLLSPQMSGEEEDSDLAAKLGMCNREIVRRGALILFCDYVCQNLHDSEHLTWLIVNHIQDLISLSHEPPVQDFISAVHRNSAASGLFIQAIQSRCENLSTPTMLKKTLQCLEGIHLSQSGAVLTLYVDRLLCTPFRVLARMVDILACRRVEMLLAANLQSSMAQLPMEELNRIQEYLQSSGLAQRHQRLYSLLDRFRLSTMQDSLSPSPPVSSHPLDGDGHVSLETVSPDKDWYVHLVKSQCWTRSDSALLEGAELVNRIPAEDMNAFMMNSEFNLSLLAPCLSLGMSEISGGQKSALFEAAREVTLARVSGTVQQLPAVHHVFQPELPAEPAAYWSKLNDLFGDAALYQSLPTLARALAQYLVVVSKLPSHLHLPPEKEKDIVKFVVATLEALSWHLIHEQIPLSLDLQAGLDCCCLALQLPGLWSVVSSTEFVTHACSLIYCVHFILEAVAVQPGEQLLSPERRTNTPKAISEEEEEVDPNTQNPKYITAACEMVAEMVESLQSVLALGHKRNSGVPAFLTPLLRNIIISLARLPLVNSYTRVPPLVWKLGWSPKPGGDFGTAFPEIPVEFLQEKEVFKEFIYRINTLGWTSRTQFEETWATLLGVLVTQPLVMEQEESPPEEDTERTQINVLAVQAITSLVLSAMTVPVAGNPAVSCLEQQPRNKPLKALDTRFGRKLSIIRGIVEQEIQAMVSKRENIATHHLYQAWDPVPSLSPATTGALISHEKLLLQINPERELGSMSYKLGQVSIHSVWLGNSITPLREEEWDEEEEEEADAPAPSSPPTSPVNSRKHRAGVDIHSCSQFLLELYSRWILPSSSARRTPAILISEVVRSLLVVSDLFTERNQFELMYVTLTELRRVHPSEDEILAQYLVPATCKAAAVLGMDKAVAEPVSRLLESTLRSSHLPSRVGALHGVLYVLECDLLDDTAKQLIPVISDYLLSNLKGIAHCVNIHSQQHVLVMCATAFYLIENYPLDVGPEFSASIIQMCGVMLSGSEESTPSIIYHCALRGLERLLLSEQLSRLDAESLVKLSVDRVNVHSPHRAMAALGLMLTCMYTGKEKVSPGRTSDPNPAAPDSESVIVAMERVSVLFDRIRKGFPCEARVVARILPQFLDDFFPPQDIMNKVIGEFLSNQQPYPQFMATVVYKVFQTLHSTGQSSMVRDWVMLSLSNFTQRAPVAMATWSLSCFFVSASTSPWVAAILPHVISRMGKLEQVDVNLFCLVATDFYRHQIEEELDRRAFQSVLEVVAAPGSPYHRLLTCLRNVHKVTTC
Pf apPOL block: Pf-apPOL DNA polymerase inhibition; inhibition, % at 10 µM; Recombinant Pf-apPOL, molecular beacon fluorescence, 1.5 h; hit rate 0.25% among 210,000
Numbers stand for hits; n = inactive; x = not tested or not shown. The list is not random: actives were taken first. Their share in the collection is about 3.5%. Rule as the data show it: active = inhibition above about 50%; inactive = the rest.

SMILES	mHTT CaM bind	Pf apPOL block
COc1ccc(O)c(C(=O)C=Cc2ccc3c(c2)OCCCO3)c1	80	n
COCCN=C1Nc2ccccc2NC12CCCN(C(=O)Nc1ccc(F)cc1F)C2 (configuration not stated)	99.8	n
CCOc1ccc2sc(C=NCc3ccc(OC)cc3)c(O)c2c1	55	n
CC(=O)N(C1=C(N2CCCC2)C(=O)c2ccccc2C1=O)c1cccc(Cl)c1	100	n
Cc1nnc(NC(=O)c2csc(-c3cnccn3)n2)s1	n	n
CC(C)CNC(=O)N1CCCC(C)(C(=O)NCc2ccccc2)C1 (configuration not stated)	n	n
Cc1nnc(Sc2cc(C(=O)NCCCN3CCCC(C)C3)c3ccccc3n2)s1 (configuration not stated)	n	n
CC(=O)Nc1ccc(-c2noc(C3CCCN(C(=O)Cc4ccccc4C)C3)n2)cc1 (configuration not stated)	n	n
O=C(c1ccoc1)N1CCC(n2cnnc2-c2ccccc2)C1 (configuration not stated)	n	n
CC1=C(C(=O)Nc2ccc(Cl)cc2Cl)C2(CCCCC2)OC1=O	n	n
CCCS(=O)(=O)c1nc2ccccc2n1Cc1cc(OC)cc(OC)c1	n	n
O=C(CCC(=O)c1ccccc1)Nc1ccc(-c2ccn[nH]2)cc1	n	n
C[C@H]1C(c2cccc(Cl)c2)=NN(c2ccccc2)[C@@H]1CO	n	n
Cc1ccc2nc3c(nc2c1)C(=O)N(CC1CCCO1)C3=O (configuration not stated)	n	n
COc1cccc(C2=NC(C(C)C)NC(c3cc(Cl)ccc3O)C2)c1 (configuration not stated)	52	n
N#CCSc1sc2c(O)cc(=O)[nH]c2c1C#N	n	x
Cc1cc(I)ccc1NC(=O)c1sc2ccccc2c1Cl	n	n
COc1ccc(-c2coc3c4c(ccc3c2=O)OCN(CCCO)C4)cc1	n	n
Cc1nn(-c2cccc(Cl)c2)c2c1C(c1ccncc1)C(C#N)=C(N)O2 (configuration not stated)	n	n
O=C(NCc1cccs1)C(=O)Nc1ccncc1	n	n
Cc1ccc(NC(=O)N2CCCC(CCC(=O)NCc3ccccc3Cl)C2)cc1 (configuration not stated)	n	n
CCCC1c2cccn2CCN1C(=O)Nc1ccc(C)c(Cl)c1 (configuration not stated)	80	n
COc1ccc(/C=C(\C#N)c2[nH]nc(N)c2C#N)cc1Br	69	n
COc1ccc(/C=C2\C(C)=C(C#N)c3nc(N)c(C#N)c(C)c32)cc1Br	n	n
CC(C)(C)n1nc2c(c1NC(=O)COc1ccccc1)CS(=O)(=O)C2	n	n
SMILES	mHTT CaM bind	Pf apPOL block
CCCc1nc(-c2c(C)cc(C)nc2NC(=O)c2ccc(F)cc2F)no1	n	n
O=C(Nc1cnc(N2CCCCC2)nc1)c1ccc(Cl)s1	n	n
Cn1cnc2c1CN(CC(=O)NCc1cccc(C(F)(F)F)c1)CC2	68	n
Cc1ccc(NC(=O)c2ccc(Br)o2)cc1[N+](=O)[O-]	n	n
Cc1cc(C)n2nc(SCC(=O)NC3CCCCCCC3)nc2n1	n	n
COc1cc(C(CC(=O)N2CCCC2)c2c(OC)cc(OC)c3c(-c4ccccc4)cc(=O)oc23)cc(OC)c1OC (configuration not stated)	52	n
O=C(O)c1cccc2c1NC(c1ccc([N+](=O)[O-])cc1)C1CC=CC21 (configuration not stated)	66.5	n
CCn1cnc2ccc(-c3noc(CCc4c[nH]c5ccccc45)n3)cc21	100.3	n
O=C(NCCC1CCN(S(=O)(=O)c2ccc(F)cc2)CC1)Nc1ccccc1	n	n
Clc1cccc(Cl)c1CSc1ccnc(SCc2c(Cl)cccc2Cl)n1	x	n
O=C1CCCC2=C1C(c1ccc(Br)cc1)C1C(=O)c3ccccc3C1=N2 (configuration not stated)	69	n
COc1ccc(C(=O)N2CCC(c3noc(-c4ccccc4C)n3)CC2)cc1	n	n
COc1ccc(C(NC(=O)c2ccccc2)c2ccc3cccnc3c2O)cc1 (configuration not stated)	100.0	n
c1cnc(-c2n[nH]c(C3CCCNC3)n2)cn1 (configuration not stated)	71.9	n
O=C(CCCN1C(=O)c2cccnc2C1=O)NC(c1ccccc1)c1ccccc1	n	n
Cc1cccc(NC(=O)N2CCC3(C2)Nc2cccnc2NC3=NCc2ccccc2)c1 (configuration not stated)	n	n
Cc1nn(C(=O)C(C)N2C(=O)c3ccccc3C2=O)c(C)c1Br (configuration not stated)	n	n
CC(NC(=O)CCc1c[nH]c2ccccc12)c1ccccc1 (configuration not stated)	n	n
C=CCc1ccc(OCC(O)CN2CCN(c3ccc(OC)cc3)CC2)c(OC)c1 (configuration not stated)	51	n
COc1ccc(C(C)NC(C)=O)cc1OC (configuration not stated)	n	n
COc1ccc(CNC(=O)c2nc(-c3ccc(C)cc3)n3c2CCCCC3)cc1	54.2	n
COc1ccc(C(=O)NCCc2c[nH]c3ccccc23)cc1	n	n
O=C(NC1CCCCCC1)C1CCN(c2nccc3sccc23)CC1	n	n
Cc1ccc(C)c(NC(=O)CN2CCc3ccccc3C2C(=O)N2CCC(C)CC2)c1 (configuration not stated)	n	n
COc1ccc(C(=O)Nc2nc(CC(=O)Nc3ccc4c(c3)OCCO4)cs2)cc1	n	n
SMILES	mHTT CaM bind	Pf apPOL block
CC1(C)C(C=C(Cl)Cl)C1C(=O)Nc1ccc(Br)cc1 (configuration not stated)	53.0	n
COc1cccc2cc(C(=O)Nc3nnc(Cc4ccc(Cl)s4)o3)oc12	n	n
NS(=O)(=O)c1ccc(NC(NC(=O)c2ccc([N+](=O)[O-])cc2)C(Cl)(Cl)Cl)cc1 (configuration not stated)	n	n
CC(=O)N1CCc2[nH]c3ccc(C(=O)Nc4ccc(OC(F)(F)F)cc4)cc3c2C1	n	n
CCOc1ccccc1/C=C1\N=C(c2ccc(C)c(C)c2)OC1=O	n	n
COc1ccc(Cl)cc1S(=O)(=O)NCCC1CCN(C(=O)c2ccccc2)CC1	77	n
O=C(CN(c1cccc(C(F)(F)F)c1)S(=O)(=O)c1ccccc1)Nc1ccc(Cl)cc1	88.0	n
CC(=O)Nc1ccc(C2C(C#N)=C(N)Oc3cc(N)ccc32)cc1 (configuration not stated)	n	n
O=C(NC1CC2CC1CN2C(=O)c1ccc(OC(F)(F)F)cc1)c1cccnc1 (configuration not stated)	n	n
Cc1cccc(-c2noc(-c3cccnc3N3CCC(C(=O)NCC(C)C)CC3)n2)c1	n	n
O=c1nc(/C=C/c2ccc(-c3ccccc3[N+](=O)[O-])o2)cc(C(F)(F)F)[nH]1	90	n
COc1cc(/C=C(\C#N)c2[nH]nc(N)c2C#N)ccc1OCc1ccccc1	n	n
O=C(O)C1C2CC3C1C(=O)Oc1ccccc1C1c4sc(=O)[nH]c4SC2C13 (configuration not stated)	n	n
Cc1cc(C)c2ccc(C=O)nc2c1O	69	n
O=C1NC(=Nc2ccccc2Cl)S/C1=C/c1cc2c(cc1Br)OCO2	55.0	n
CN1CCCN(Cc2ccc(Br)cc2)CC1	n	74.7
Cn1cc(Br)c(C(=O)Nc2ccc(Br)cc2)n1	n	n
O=C(c1ccncc1)N(c1ccc2oc3c(c2c1)CCCC3)S(=O)(=O)c1ccc(F)cc1	58	n
O=C1CCCC(=O)N1c1ccc(NC2CCCc3ccccc32)c([N+](=O)[O-])c1 (configuration not stated)	63	n

Screening results deposited in PubChem by University of Kansas High Throughput Screening Laboratory.
